Sampled rows, rich in hits. Any-hit rate of the full collection: about 21%.
Pf growth 96h – inhibits malaria parasite growth, 96 h | P. falciparum luciferase reporter growth, 96 h | Potency, µM (highest dose often 28.7 µM), without a hit: at the top dose activity change, negative = inhibition, actives largely listed as inhibitors | hit rate 6.9% among 320,000 | AID 504834; note: potency is the fitted concentration of half-maximal effect; % is set by controls: 0 for no effect and ±100 for the full control effect
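Readout is luminescence from an integrated firefly luciferase in P. falciparum. Red cells, 2% hematocrit and 0.05% parasitemia final, were cultured with compound through two parasite generations (96 hours) at 37 C, 5% CO2.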
Pf growth 48h – inhibits P. falciparum growth in the first generation, 48 h. P. falciparum luciferase growth in erythrocytes, 48 h. AID 504832. Potency, µM (doses to about 28.7 µM), inactives show at the top dose activity change, negative = inhibition, most hits filed as inhibitors. hit rate 5.9% among 310,000; note: potency is the fitted concentration of half-maximal effect; % is set by controls: 0 for no effect and ±100 for the full control effect
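In quantitative HTS format, infected erythrocytes bearing luciferase-reporter parasites were treated for a single generation at 37 C. Luminescence after adding detection reagent served as the growth measure.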
Shiga inhibitor – blocks Shiga toxin action in Vero cells; inhibition, % at 38.7 µM; AID 2315; Vero cells, Shiga toxin protein synthesis inhibition reporter; hit rate 9.2% among 290,000; in the data active = inhibition mostly above about 28%, no sharp cut-off; inactive = mostly below about 43%; note: 0% is about no effect
Sm TGR block – blocks Schistosoma mansoni thioredoxin glutathione reductase; Q962Y6; purified TGR, DTNB reduction, TNB absorbance 405 nm; Potency, µM (top dose mostly 114 µM), inactives show at the top dose activity change, negative = inhibition, actives largely listed as inhibitors; hit rate 3% among 360,000; AID 485364; note: potency is the fitted concentration of half-maximal effect; % is set by controls: 0 for no effect and ±100 for the full control effect; nearly all actives have a fitted effect of over 60% in size
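First, TGR (20 nM dispensed) and NADPH were mixed with compound. Second, a 15 min room-temperature incubation followed. Third, further NADPH and then DTNB were added to start the reaction. Finally, TNB absorbance was monitored kinetically.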
NS1 function inh – blocks influenza NS1 protein function; Potency, µM (doses to about 46.1 µM), inactives show at the top dose activity, positive = more growth; hit rate 0.4% among 270,000; AID 2326; calls by dose curve; note: potency is the fitted concentration of half-maximal effect; actives are rising curves; nearly all actives have a fitted effect of over 50% in size
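Compounds were scored for reversing the slow growth caused by influenza A NS1 in S. cerevisiae, measured by optical density at 600 nm. Assay medium contained 2% galactose at pH 6.0; NS1-free yeast of the same strain were the positive control.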
Cycloheximide cs – affects cycloheximide protein synthesis inhibition readout, counter-screen. max response, %. hit rate 12% among 300,000. cell reporter, cycloheximide protein synthesis inhibition counterscreen; in the data active = max response mostly above about 13%, no sharp cut-off; inactive = mostly below about 14%; note: read at 38.3 µM for the half of the compounds with a filed dose; 0% is about no effect
An asterisk follows results filed as active; i = inactive; ? = inconclusive; · = no result shown; + = active, no number; [ ] = remark or other dose. Unless noted, calls come from the whole dose curve; as a rule, active = well fitted curve in the direction sought with a large enough effect; inconclusive = small, poorly fitted or top-dose-only effect, or another doubt; inactive = no such curve, though single readings can be large; an effect the other way counts as inactive or inconclusive.

SMILES	Pf growth 96h	Pf growth 48h	Shiga inhibitor	Sm TGR block	NS1 function inh	Cycloheximide cs
Cn1c(SCC(=O)Nc2ccc(Cl)cc2F)nnc1-c1ccco1	?	-13%	-10	35µM*	-19%	-1
O=C(CCc1nnc2ccc(N3CCC4(CC3)OCCO4)nn12)N1CCCCC1	-30%	5%	-7	-2%	-3%	-3
Cc1cc(NCc2ccccn2)n2ncc(-c3ccc(Cl)cc3)c2n1	36%	33%	48*	12%	-6%	29*
CCOC(=O)N/N=C(C)/C=C/c1ccccc1	?	0%	16	6%	-7%	28*
COC(=O)c1cccc(NC(N)=S)c1	-7%	0%	31	·	7%	-2
O=C(OCc1nnc(-c2ccc(Br)cc2)o1)c1ccco1	?	14%	40	-5%	-39%	28*
CCC(C(=O)NCc1ccccc1OC)n1nc(C)n2c(cc3sccc32)c1=O (stereo unspecified)	·	·	·	5%	·	·
Cc1nnsc1C(=O)N1CCCC(N2CCN(c3cccc(C(F)(F)F)c3)CC2)C1 (stereo unspecified)	?	13µM*	1	-15%	-6%	2
Cc1ccc(S(=O)(=O)N2CCCc3cc(NS(=O)(=O)c4ccc(F)cc4)ccc32)cc1	·	·	·	5%	·	·
COc1ccc2c(Sc3ccccc3)c(C(=O)NCCN(C)C)[nH]c2c1	·	·	·	40µM*	·	·
Cc1ccc(C(=O)Nc2cccc(Oc3ccccc3)c2)o1	37%	·	34	-7%	-134%	30*
c1ccc(-n2nnc3cnccc32)cc1	?	26%	24	5%	-12%	24*
COc1cc2c(cc1OC)[C@@H]1O[C@](CCCCN3C(=O)c4ccccc4C3=O)(C2)Oc2cc(C)n(-c3ccccc3)c(=O)c21	?	1.1µM*	i	0%[22.9 µM]	24%	2
CCn1cc(S(=O)(=O)Nc2cc(C(=O)OC)ccc2C)cn1	6%	11%	-1	-25%	7%	2
CC(C)c1ccc(/C=C/C(=O)NCCC2=CCCCC2)cc1	153%	10%	17	-1%	7%	17*
CCN1c2ccccc2S(=O)(=O)c2ccccc21	?	?	-13	9%	0%	-1
COc1cc(C(=O)Nc2ccc3c(c2)ncn3C(C)(C)C)cc(OC)c1OC	?	?	-3	4%	-21%	-1
Fc1ccc2c(c1)C(c1ccncc1)=NNC(c1ccc(Br)cc1)=N2	?	?	-13	-4%	-37%	14
Cc1ccc(C2=Nc3ccc(Br)cc3C(c3ccncc3)=NN2)cc1	23%	?	70	4%[57.1 µM]	6%	28*
Cc1sc2ncnc(N3CCN(Cc4ccccc4)CC3)c2c1-c1ccc(F)cc1	13µM*	13µM*	2	3%	2%	-8
N=c1sccn1CC(=O)Nc1cccc(S(N)(=O)=O)c1	-8%	-14%	-11	-9%	3%	6
Oc1ccccc1-c1nc2cnccn2c1Nc1ccc(Cl)cc1	·	·	·	7%	·	·
COc1cccc(CNC(=O)c2nn(-c3ccc(C)cc3)c(=O)c3c2c2ccccc2n3C)c1	·	·	·	7%	·	·
CC(=O)N(/N=C1\Sc2ccccc2C1=O)c1ccccc1	95%	72%	37*	5%	-3%	40*
COc1ccc(/C=C(\NC(=O)c2ccco2)C(=O)NCc2ccco2)cc1	32%	3%	-3	1%	3%	-4
SMILES	Pf growth 96h	Pf growth 48h	Shiga inhibitor	Sm TGR block	NS1 function inh	Cycloheximide cs
COc1ccccc1C(=O)NCCCNc1ccc([N+](=O)[O-])cc1	13µM*	1%	-13	-1%	-3%	-2
Fc1ccc(-c2csc3ncnc(N4CCN(Cc5ccccc5)CC4)c23)cc1	9.3µM*	?	-2	-20%	5%	1
Cc1cccc(Cn2nnc3ccccc32)c1O	?	?	·	0%	·	·
Cc1ccc(-c2nnc(SCC(=O)Nc3sc(C)c(C)c3C#N)n2C)cc1	-22%	22%	-2	8%	18%	-4
CN1CCN(CC(=O)Nc2ccc(Oc3ccccc3)cc2)CC1	31%	?	-9	4%	2%	6
COc1ccc(CCN2C(=O)CN=C2Nc2ccc(F)cc2)cc1OC	-1%	-1%	-4	·	5%	-3
CCOc1ccc(OCC)c(NC(=O)CN2CCN(c3cccc(C)c3)CC2)c1	-13%	13µM*	1	3%	-39%	-4
CC(C)N1C(=O)S/C(=C/c2ccccc2OCc2ccc(C(=O)O)cc2)C1=O	55%	-13%	32*	-5%	·	20
Cc1csc(NC(=O)CCC(=O)N(CC(=O)NC2CCCC2)Cc2ccco2)n1	1%	?	-10	3%	0%	2
COc1ccc(N(C(C)C(=O)Nc2cccnc2)S(C)(=O)=O)cc1 (stereo unspecified)	19%	0%	-18	19%	3%	0
CCN(CC)C(=O)COc1ccc(Br)cc1Cl	29%	11%	-3	-7%	0%	-3
Cc1ccccc1NC(=O)C1c2cccc[n+]2CC(=O)N1c1c(C)cccc1C (stereo unspecified)	59%	48%	33	45µM*	6%	-4
CC(C)c1ccccc1NC(=O)COC(=O)c1cc([N+](=O)[O-])ccc1N1CCOCC1	?	?	·	-2%	·	·
CC[C@@H](C)[C@H](CN[C@H](CNC)[C@@H](C)O)NCCc1ccc(OC)cc1	?	?	-1	7%	-6%	1
O=C(CCCn1c(=S)[nH]c2ccccc2c1=O)NC1CCCC1	0.52µM*	0%	-20	9%	3%	-5
COc1cc(C(=O)Nc2nc3ccc(C)cc3s2)ccc1OCc1c(C)noc1C	6%	-12%	76*	28%	?	62*
CCOc1ccccc1C(=O)N[C@H](C(=O)OCc1cc([N+](=O)[O-])cc2c1OCOC2)C(C)C	?	13µM*	12	-4%	10%	3
Cc1ccc(CSCC(=O)N2CCOCC2)cc1	-2%	·	34	9%	6%	20*
COc1ccccc1C(=O)NC(=O)Nc1nc(-c2ccccc2)cc(C(F)(F)F)n1	3.7µM*	3.7µM*	2	8%	0%	-1
COC(=O)c1ccc(-c2ccc(/C=N/NC(=O)Cc3nnc(N)s3)o2)cc1	128%	60%	39	-20%	9%	24*
O=C(c1ccc(CSc2nc3ccncc3[nH]2)cc1)N1CCN(c2cccc(Cl)c2)CC1	?	?	12	-12%	-6%	-4
Cc1cc(N2CCN(C)CC2)nc2ccc(NC(=S)N3CCN(c4ccc(Cl)cc4)CC3)cc12	82%	13µM*	-2	-12%	·	-2
CCCn1c(C)cc(C(=O)COc2ccc(-c3nnco3)cc2)c1C	?	?	67*	-21%	-3%	42*
COC(=O)c1ccc2nc(NC(=O)CN3C(=O)CCC3=O)sc2c1	0.83µM*	0%	16	4%	3%	19
Cc1cc(Cl)ccc1Oc1ncnc2onc(C)c12	-3%	-9%	-11	-1%	-4%	-1

High-throughput results: PubChem, National Center for Advancing Translational Sciences (NCATS)
